According to PubChem BioAssay AID624202 (National Center for Advancing Translational Sciences (NCATS), 2012):
Screen size: about 380,000 compounds; about 4,000 (1.1%) were called active. Roughly 3% stayed inconclusive and do not appear here. Calls come from the whole dose curve; as a rule, active = well fitted activation curve with a large enough effect; inconclusive = small, poorly fitted or top-dose-only effect; inactive = no such curve, though single readings can be large or run the other way. The full list was thinned out, with actives kept by preference.

test: qHTS Assay to Identify Small Molecule Activators of BRCA1 Expression; settings: MCF7-BRCA1-FFLuc reporter, luminescence, 48 h; series mostly up to 46.1 µM; activation: at the top concentration; note: nearly all actives have a fitted effect of over 80% in size
In short: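 Compounds are tested at multiple concentrations on MCF7 BRCA1-luciferase reporter cells seeded at 2000 per well; after 48 h, a single luminescence end-point is taken and curves fitted to the normalized data.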
Potency is the fitted concentration of half-maximal effect.

Row | Compound | activation | Potency
1 | CC1=C(C(=O)Nc2ccccc2)C(c2ccc(C)cc2)n2nc(SCc3ccccc3C)nc2N1 (stereo unspecified) | 34.1% (inactive) | –
2 | O=C(/C=C/c1cn(CC(O)CN2CCc3ccccc32)c2ccccc12)c1ccc(Br)cc1 (stereo unspecified) | -51.9% (inactive) | –
3 | COc1ccc(-n2nnc(-c3nsc(NC(=O)c4ccc(C)c(C)c4)n3)c2C)cc1Cl | -0.247% (inactive) | –
4 | O=C(CSc1ccccc1)Nc1ccc(NC(=O)c2ccco2)cc1 | – | 11.2 µM (active)
5 | Cc1cccc(-c2noc(CCC(=O)NC3CCCC3)n2)c1 | 11.6% (inactive) | –
6 | O=C(CNC(=O)c1ccco1)NNC(=O)c1ccc(Br)cc1 | -2.34% (inactive) | –
7 | COCC1CCCCN1C(=O)c1cc(COc2ccc(C)c(C)c2)on1 (stereo unspecified) | – | 11.2 µM (active)
8 | O=C(Nc1cc(-c2nc3ccccc3o2)ccc1Cl)c1cc([N+](=O)[O-])ccc1N1CCOCC1 | 10.8% (inactive) | –
9 | Cc1cc2oc3ccc(NCCC4CCCN4C)cc3c(=O)c2cc1C (stereo unspecified) | -78% (inactive) | –
10 | CSc1ccc(/C=C/C(=O)NC23CC4CC(CC(C4)C2)C3)cc1 | – | 11.2 µM (active)
11 | COc1cccc(CNC(=O)c2n[nH]c3ccccc23)c1 | – | 11.2 µM (active)
12 | COc1cc2nc(N3CCCN(C)CC3)nc(NC3CC3)c2cc1OC | -1.84% (inactive) | –
13 | CSc1ccc(CCNC(=O)c2cnn(-c3ccccc3)c2-n2cccc2)cc1 | 0% (inactive) | –
14 | Cc1ccc(C(=O)Nc2nc3ccc(Cl)cc3s2)o1 | – | 0.891 µM (active)
15 | CCCCOc1ccc(C(=O)Nc2cccc(-c3nc4ccccc4o3)c2C)cc1 | -3.11% (inactive) | –
16 | O=C(O)C1=C/C(=C/C=[N+]2c3cc(O)c(O[C@H]4OC(CO)[C@@H](O)[C@@H](O)[C@@H]4O)cc3C[C@@H]2C(=O)[O-])C[C@H](C(=O)O)N1 (stereo partly specified) | 7.03% (inactive) | –
17 | O=C(Nc1ccc2nc(SCC(=O)N3CCc4ccccc43)sc2c1)c1ccccc1F | 1.78% (inactive) | –
18 | Fc1cccc(Cl)c1COc1ccc(-c2nnco2)cc1 | 36.9% (inactive) | –
19 | Cc1ccc(-n2nnnc2CNC(=O)c2ccccc2C)cc1C | -4.16% (inactive) | –
20 | CCN1C(=O)/C(=C2\SC(N3CCCCC3)=NC2=O)c2ccccc21 | – | 10 µM (active)
21 | COc1cc(OC)cc(C(=O)Nc2c(C(=O)Nc3ccc(F)cc3)oc3ccccc23)c1 | -7.38% (inactive) | –
22 | O=C(OCc1cc(=O)n2nc(C3CC3)sc2n1)c1ccccc1Cl | 12% (inactive) | –

Row | Compound | activation | Potency
23 | CCCCCn1c(CCCNC(=O)c2ccccc2OC)nc2ccccc21 | -19.4% (inactive) | –
24 | C/C(=N\NC(=S)NC1CCCCC1)c1ccc(C)o1 | 41.7% (inactive) | –
25 | O=C(O)CCC(=O)Nc1ccc(N2CCOCC2)cc1 | 3.88% (inactive) | –
26 | N#CC(=C1SC=CS1)c1nc(-c2ccccc2)cs1 | 0.115% (inactive) | –
27 | O=C(/C=C/c1ccc(Cl)cc1Cl)NCc1ccco1 | – | 11.2 µM (active)
28 | Cc1cccc(OCCSc2nc3ccccc3n2CC(=O)N2CCCCC2)c1C | -0.0666% (inactive) | –
29 | COc1ccc(-c2nn3c(=O)cc(CN4CCN(C(=O)c5ccc(OC)c(OC)c5)CC4)nc3s2)cc1 | 0% (inactive) | –
30 | CNC(=O)c1sc(Nc2ccc(OCc3ccccc3)cc2)nc1C | -32.3% (inactive) | –
31 | Cc1[nH]c2ccccc2c1SCC(=O)Nc1nccs1 | 79.8% (inactive) | –
32 | O=C(Nc1ccccc1)c1ccccc1OCc1ccccc1 | 0% (inactive) | –
33 | Cc1ccc(OCC(=O)OCc2cc(=O)n3nc(C4CC4)sc3n2)cc1 | 0% (inactive) | –
34 | CN1CCC[C@@H]1CCO[C@](C)(c1ccccc1)c1ccc(Cl)cc1 | 0% (inactive) | –
35 | Cc1ccc(Cn2c(=O)n(CCCC(=O)NCc3ccccc3Cl)c(=O)c3ccccc32)cc1 | 0% (inactive) | –
36 | COc1ccc(C(=O)OCC(=O)c2ccc(Cl)s2)c(OC)c1OC | -2.37% (inactive) | –
37 | Cc1ccc(OCCSc2nc3ccc(NC(=O)COc4ccc(C)cc4)cc3s2)cc1 | 18.4% (inactive) | –
38 | COc1ccc(CN2C(=O)C(NC(=O)c3cccc(C)c3)(C(F)(F)F)N=C2c2ccccc2)cc1 (stereo unspecified) | -23% (inactive) | –
39 | CCOC(=O)c1c(NC(=O)CSc2cn(CCNC(=O)c3cccc(C(F)(F)F)c3)c3ccccc23)sc2c1CCC2 | 10.6% (inactive) | –
40 | O=C(Nc1ccc([N+](=O)[O-])cc1)OCCc1ccccn1 | – | 2.82 µM (active)
41 | CCCCNC(=O)CSc1nccn1Cc1ccccc1 | -5.11% (inactive) | –
42 | COc1ccccc1CNC(=O)CCCn1c(=O)c2ccccc2n(CC(=O)Nc2ccc(C)cc2Cl)c1=O | -11.4% (inactive) | –
43 | O=C(NCCC1=CCCCC1)c1ccc(Cl)c([N+](=O)[O-])c1 | – | 7.94 µM (active)
44 | Cc1cc(C(=O)Nc2nnc(C3CC3)s2)c(C)s1 | – | 3.55 µM (active)

Row | Compound | activation | Potency
45 | O=C(NC(=S)Nc1ccc(Cl)cc1Cl)C1CC1 | – | 3.16 µM (active)
46 | CCCCOc1ccc(C(=O)NO)cc1 | -15.2% (inactive) | –
47 | Cc1ccc(NC(=S)NC(NC(=O)Cc2cccc3ccccc23)C(Cl)(Cl)Cl)cc1 (stereo unspecified) | -17% (inactive) | –
48 | O=C(COc1ccccc1F)OCc1cc(=O)n2nc(C3CCCCC3)sc2n1 | 8.78% (inactive) | –
49 | N#Cc1nc(/C=C/c2ccc(F)cc2)oc1NCc1ccc(F)cc1 | 4.74% (inactive) | –
50 | COc1ccc(-n2ccnc(NCCc3ccc(Cl)cc3)c2=O)cc1OC | -20.9% (inactive) | –
51 | C/C(=N\NC(=S)Nc1ccc(C)cc1)c1cc2ccccc2o1 | -20.3% (inactive) | –
52 | CCCCCCC1(C)NC(c2ccc3c(c2)OCO3)=CC(c2ccccc2O)N1 (stereo unspecified) | -23.1% (inactive) | –
53 | CC(Sc1nncn1C)C(=O)NCCC1=CCCCC1 (stereo unspecified) | -7.87% (inactive) | –
54 | COc1ccc(-c2cc(-c3ccc(F)cc3)nc3c2COc2ccccc2-3)cc1 | 11.9% (inactive) | –
55 | CCOc1ccc(NC(=O)Nc2cc(C)on2)cc1 | – | 7.94 µM (active)
56 | CSc1ccc(CNC(=O)c2ccc(NC(=O)C3=CSCCO3)cc2)cc1 | -7.67% (inactive) | –
57 | CC(C)c1ccc(C(=O)NCCCc2ccccc2)cc1 | – | 10 µM (active)
58 | O=C(CN1CCCCCC1)Nc1ccc(Br)cc1Br | – | 5.62 µM (active)
59 | C[N+]1(CC(=O)c2cccs2)CCOCC1 | 2.95% (inactive) | –
60 | CC(Oc1ccc(Cl)cc1)C(=O)OCC(=O)Nc1ncc(Cl)cc1Cl (stereo unspecified) | 33.4% (inactive) | –
61 | CC(C)Oc1ccc(CNC(=O)C2CCN(c3nc4ccccc4n(C)c3=O)CC2)cc1 | -1.95% (inactive) | –
62 | Cn1c(SCC(=O)c2ccc(F)cc2)nnc1-c1ccccn1 | 30.7% (inactive) | –
63 | Nc1ncnc2nnsc12 | 15.5% (inactive) | –
64 | COc1ccc(CCn2cc3c(c2-c2ccc(Br)cc2)c(=O)n(C)c(=O)n3C)cc1OC | -7.26% (inactive) | –
65 | CC(=O)c1ccc(NC(=O)CCc2nc(-c3ccc(C)cc3)no2)cc1 | 0% (inactive) | –
66 | Cn1ccc(NC(=O)Nc2ccc(Cl)cc2)n1 | – | 7.08 µM (active)

Row | Compound | activation | Potency
67 | CC(=O)Cn1ncc(N2CCOCC2)c(Br)c1=O | 0.15% (inactive) | –
68 | O=C(Nc1ccc2c(c1)OCCO2)C1CCCN(c2ncccn2)C1 (stereo unspecified) | – | 10 µM (active)
69 | CCCCCn1c(=O)[nH]c2cc(C(=O)Nc3ccc(F)cc3)ccc2c1=O | 0% (inactive) | –
70 | O=C(COc1ccc(Cl)cc1)NCCC1=CCCCC1 | -1.76% (inactive) | –
71 | COc1ccc2c(c1)c(N1CCCC1=O)c(C(=O)Nc1ccccc1C(F)(F)F)n2C | -15.9% (inactive) | –
72 | CC(OC(=O)CNC(=O)c1ccc(Cl)c([N+](=O)[O-])c1)C(=O)NCc1ccco1 (stereo unspecified) | -3% (inactive) | –
73 | Nc1ccc(/C=C/c2ccnc3ccccc23)c([N+](=O)[O-])c1 | 16.1% (inactive) | –
74 | O=C(CC(c1cccs1)N1Cc2ccccc2C1=O)Nc1ccc(F)cc1F (stereo unspecified) | -10.8% (inactive) | –
75 | OC(CBr)C[n+]1cccc2cc(Br)ccc21 (stereo unspecified) | -19.2% (inactive) | –
76 | COc1ccccc1-c1c(C)nn2c(C)c(C(C)=O)cnc12 | 0.312% (inactive) | –
77 | CCOC(=O)c1ccc(NC(=O)C2CC(=O)NC(=Nc3ccc(C)c(C)c3)S2)cc1 (stereo unspecified) | 2.36% (inactive) | –
78 | CCCc1ccc(OCc2ccc(C(=O)N/N=C/c3cccc([N+](=O)[O-])c3)o2)c(OC)c1 | -53.3% (inactive) | –
79 | COc1ccc(N2C(=O)CSC23C(=O)N(Cc2cccc(F)c2)c2ccccc23)cc1Cl (stereo unspecified) | -50.1% (inactive) | –
80 | Cc1ccc(NC(=O)c2oc3ccccc3c2NC(=O)Cc2cccs2)cc1 | 15.5% (inactive) | –
81 | Cc1ccc(C=O)cc1Cl | 18.6% (inactive) | –
82 | N#Cc1cccc(CSc2ncnc(N)n2)c1 | -4.83% (inactive) | –
83 | COc1ccccc1CNc1nccn(-c2ccc(F)cc2)c1=O | 8.06% (inactive) | –
84 | O=C(Cn1c(=O)n(Cc2cccs2)c(=O)c2cccnc21)Nc1ccc(F)cc1 | -25.9% (inactive) | –
85 | CCC(=O)N1CCc2cc(Br)cc(S(=O)(=O)NCc3ccc(Cl)cc3)c21 | -18.8% (inactive) | –
86 | Cc1cc(C)c(NC(=O)CCc2c(C)nc3c(c(C)nn3C(C)(C)C)c2C)c(C)c1 | 0.411% (inactive) | –
87 | Cc1nc2ccc(S(=O)(=O)NC(C(=O)NCc3ccccc3Cl)C(C)C)cc2s1 (stereo unspecified) | 12.6% (inactive) | –
88 | Nc1nc(COC(=O)CCC(=O)c2ccc(Cl)cc2)nc(Nc2ccccc2)n1 | 0.774% (inactive) | –

Row | Compound | activation | Potency
89 | COc1cc2[nH]c(=O)n(Cc3ccc(C(=O)NCc4ccc(C)cc4)cc3)c(=O)c2cc1OC | 0% (inactive) | –
90 | O=C(c1noc2c1CCCC2)N1CCc2ccccc2C1 | – | 5.62 µM (active)
91 | CC(=O)Nc1cccc(/C(C)=N/NC(=O)c2c(-c3ccccc3Cl)noc2C)c1 | -35.1% (inactive) | –
92 | N#CC(=C1CCCC1)c1nc(-c2ccc(Cl)cc2)cs1 | – | 6.31 µM (active)
93 | COc1ccc(C2Nc3ccc(NC(=O)COC(C)=O)cc3C(=O)N2Cc2ccccc2)cc1COc1ccc(NC(C)=O)cc1 (stereo unspecified) | 0% (inactive) | –
94 | CCc1c(C)sc(NC(=O)c2cccs2)c1C(N)=O | – | 3.55 µM (active)
95 | CCn1cc(C(=O)NCCc2ccccc2)c(=O)c2cc(S(=O)(=O)N3CCCCCC3)ccc21 | 21.6% (inactive) | –
96 | C=CCn1c(SCc2nnc(-c3ccccc3)o2)nnc1C(O)c1ccccc1 (stereo unspecified) | 1.72% (inactive) | –
97 | O=C(COC(=O)c1ccccc1OCCOc1ccccc1)Nc1cccc(Br)c1 | 27.6% (inactive) | –
98 | Cc1nn(CC(=O)Nc2ccc3c(c2)nc(CN2CCCCC2)n3C)c(=O)c2ccccc12 | – | inactive
99 | COc1cc(-c2nnc(NC(=O)C3=COCCO3)o2)cc(OC)c1OC | -6.67% (inactive) | –
100 | Cc1noc(C)c1CSCC(=O)Nc1nc2ccc(Oc3ccccc3)cc2s1 | -16.1% (inactive) | –
101 | CCCCCC(=O)Nc1ccc(-c2cn3cccnc3n2)cc1 | 26.8% (inactive) | –
102 | CC1(C)C=Cc2c(ccc(C(=O)/C=C/c3ccccc3)c2O)O1 | 37.3% (inactive) | –
103 | CCN(c1cccc(C)c1)S(=O)(=O)c1ccc(-c2coc(C)n2)cc1 | 7.61% (inactive) | –
104 | Cc1ccccc1CN1CCC(CNC(=O)c2c(C)oc3ncnc(N4CCCCC4)c23)CC1 | 0% (inactive) | –
105 | COc1ccc(CNC(=O)c2cc3c(s2)-c2ccccc2OC3)cc1 | 18.4% (inactive) | –
106 | CC(=O)Nc1cccc(NC(=O)CSc2nccn2Cc2ccc(F)cc2)c1 | 4.89% (inactive) | –
